# Laboratory results as given in PubChem BioAssay AID372 (MTDP, 2006).
# Out of some 100,000 compounds screened, about 770 (0.77%) were called active. The entries come from a sample that favours actives as a whole. Unmarked numbers belong to inactive results. Rule as the data show it: active = inhibition above about 50%; inactive = the rest.
# Target: Gag-Pol polyprotein (Human immunodeficiency virus type 1 group M subtype B (isolate HXB2)) (UniProt P04585)
# Assay: RNase H inhibition, HIV 1 Gag Pol polyprotein, FRET biochemical assay, screening (AID 372)
# Conditions: HIV-1 RT RNase H, FRET RNA/DNA substrate fluorescence; at 10 µM; stronger effect = higher value
row,SMILES,inhibition
1,COc1ccc(/C=C2\SC(=NCc3ccccc3)N(Cc3ccccc3)C2=O)cc1C(=O)O,23%
2,C=CCN(CC=C)CCCCOc1cccc(C)c1,5%
3,CCN1C(=O)c2cccc3c(NC(=O)c4cc([N+](=O)[O-])ccc4Cl)ccc1c23,5%
4,CCN1C(=O)/C(=C\c2ccc(O)cc2O)SC1=S,70% (active)
5,CCOC(=O)CCCN1C(=O)S/C(=C\c2ccc(OC)cc2)C1=O,0%
6,Cc1cccc(OCCOC(=O)Nc2cccc(Cl)c2)c1,44%
7,O=C(Nc1ccc(-c2nc3ccc(NC(=O)c4ccccc4)cc3[nH]2)cc1)c1ccccc1,4%
8,O=C(CCN1C(=O)c2ccccc2C1=O)N1CCN(C/C=C/c2ccccc2)CC1,5%
9,CC(C)OC(=O)COc1ccc2c(c1)oc(=O)c1ccccc12,0%
10,CCOCCOC(=O)C1=C(C)NC2=C(C(=O)CC(c3ccc(OC)cc3)C2)C1c1cccc(OC)c1OC (stereo unspecified),5%
11,COCCCNC(=O)CN(c1ccc(OC)cc1OC)S(C)(=O)=O,9%
12,COc1ccc(S(=O)(=O)N(CC(=O)Nc2ccc(C(N)=O)cc2)c2ccc(C)cc2)cc1OC,4%
13,CC1=C(C(=O)OCCc2ccccc2)C(c2ccc(O)cc2)C2=C(CCCC2=O)N1 (stereo unspecified),2%
14,CCN(CC)C(=O)c1sc(NC(=O)c2cc(OC)cc(OC)c2)c(C(=O)OC)c1C,10%
15,O=C(N1CCN(c2c(F)c(F)c(C(F)(F)F)c(F)c2F)CC1)C12CC3CC(CC(C3)C1)C2,7%
16,Cc1ccc(C)n1-c1ccc(OCC(=O)O)cc1,54% (active)
17,O=C(NCCO)C(=O)Nc1ccccc1,0%
18,CC(c1ccccc1)N1C(=O)/C(=C/c2cccc([N+](=O)[O-])c2)SC1=S (stereo unspecified),11%
19,O=C1C2C3C=CC(C3)C2C(=O)N1CNc1ccccc1 (stereo unspecified),6%
20,Oc1ccc(/C=N/n2c(-c3ccccc3)n[nH]c2=S)cc1O,55% (active)
21,O=C1OC(/C=C/c2ccccc2)=NC/1=C/c1ccc(-c2ccc3c(c2)C(=O)NC3=O)o1,33%
22,O=C(N/N=C/c1ccc(I)cc1)C1CC(=O)N(c2ccccc2)C1 (stereo unspecified),9%
23,O=C1c2cccc3c([N+](=O)[O-])ccc(c23)N1c1ccccc1,56% (active)
24,COc1ccc(/C=N/N(C)c2cc(C)nc(-c3ccccc3O)n2)cc1OC,18%
25,O=C1NC(=O)N(Cc2ccco2)C(=O)/C1=C\c1cn(Cc2cccc(F)c2)c2ccccc12,57% (active)
26,CC(/C=C/c1ccco1)=N/NC(=O)COc1cccc(Cl)c1,14%

row,SMILES,inhibition
1,COC(=O)CSc1nc(N)c(C#N)c(-c2ccc(O)cc2)c1C#N,2%
2,COC(=O)c1c(NC(=O)c2ccco2)sc(C)c1C,15%
3,CCOc1ccc(C(=O)NC(=S)Nc2ccc(Br)cn2)cc1Cl,56% (active)
4,CCOc1ccc(N(CC(N)=O)S(=O)(=O)c2ccc(SC)cc2)cc1,0%
5,N#C/C(=C\c1ccc(I)o1)c1ccccc1,41%
6,COc1cc(CN2CCN(C3CCCC(C)C3)CC2)cc(OC)c1OC (stereo unspecified),7%
7,Cc1ccc(NC(=O)c2c(NC(=O)c3ccc([N+](=O)[O-])cc3)sc3c2CCCC3)cc1,0%
8,O=C(CN1C(=O)c2cccc3cccc(c23)C1=O)OCc1ccc2c(c1)OCO2,53% (active)
9,CC(=O)c1c(C)nc(-c2ccc(Cl)cc2)nc1NC(=O)c1ccccc1,59% (active)
10,O=C(O)c1cc(NS(=O)(=O)c2ccc(NCCCN3CCOCC3)c([N+](=O)[O-])c2)cc(C(=O)O)c1,4%
11,COc1cc(NC(=O)c2cccc(Br)c2)ccc1NC(=O)c1cc2ccccc2o1,51% (active)
12,COc1ccc(/C(O)=C2/C(=O)C(=O)N(CCCCCC(=O)O)C2c2ccc([N+](=O)[O-])cc2)cc1 (stereo unspecified),6%
13,COc1ccc(CSCC(=O)N/N=C/c2c(Cl)cccc2Cl)cc1,60% (active)
14,CC1=C(C#N)C(=O)NC(=O)/C1=C\c1ccc(-c2cc(C)c(C)cc2[N+](=O)[O-])o1,56% (active)
15,Cc1cc2nn(-c3ccccc3)nc2cc1NC(=O)c1cccc([N+](=O)[O-])c1C,16%
16,CC(=O)c1cccc(NC(=O)CC2S/C(=N\N=C(/C)C(C)(C)C)NC2=O)c1 (stereo unspecified),7%
17,COc1cc(Br)ccc1OCC(=O)N=Nc1c(O)n(C)c2c(C)cccc12,52% (active)
18,Cc1ccc(C)n1-c1ccc(Cl)c(O)c1,41%
19,O=C1C=CC(=O)N1c1ccc(-c2nc3ccc(N4C(=O)C=CC4=O)cc3[nH]2)cc1,14%
20,COC(=O)c1cc(NC(=S)NC(=O)c2ccccc2)cc(C(=O)OC)c1,21%
21,COc1ccccc1CC(=O)Nc1cccc(F)c1,0%
22,CC(C)OC(=O)c1c(NC(=O)c2ccc([N+](=O)[O-])cc2Cl)sc2c1CCCCC2,31%
23,CC(=O)Nc1nc(-c2ccccc2)nc(C)c1C(C)=O,6%
24,Cc1cc(C)c(C#N)c(SCC(=O)Nc2ccc(Cl)cc2)n1,1%
25,CCN(CC)c1ccc(Nc2nc(-c3sc(N)nc3C)cs2)cc1,28%
26,COc1ccc(C(=O)/C=C/c2ccc(-c3cc(Cl)ccc3Cl)o2)cc1,15%

row,SMILES,inhibition
1,CCc1ccccc1NC(=O)CSCc1ccccc1Cl,20%
2,CC12CN3CC(C)(CN(C1)C3c1c[nH]c3ccccc13)C2=O (stereo unspecified),6%
3,COc1ccc(/C=C\C(=O)c2c(-c3ccccc3)c3cc(C)ccc3[nH]c2=O)cc1OC,18%
4,CCCCOC(=O)C1=C(C)NC(=O)NC1c1ccc(Br)cc1 (stereo unspecified),23%
5,O=C(/C=C/c1ccccc1)NC(=S)Nc1ccc(NC(=O)c2cccs2)cc1,62% (active)
6,NC1=NC(=O)/C(=C/c2cccc(OS(=O)(=O)c3ccc4ccccc4c3)c2)S1,50% (active)
7,COc1cccc(N2C(=O)/C(=C/c3c(OC)cc(OC)cc3OC)C(=O)NC2=S)c1,1%
8,CCOC(=O)C1=C(C)N=c2s/c(=C\c3ccc(-c4ccc(OC)cc4[N+](=O)[O-])o3)c(=O)n2C1c1ccc(C)cc1 (stereo unspecified),44%
9,CCOC(=O)C1=C(C)N=c2s/c(=C\c3cc(Br)c(OCc4ccccc4Cl)c(OC)c3)c(=O)n2C1c1ccccc1Cl (stereo unspecified),0%
10,O=C(Nc1ccc(-c2nc3ccccc3[nH]2)cc1)c1ccc(Cl)c(Cl)c1,59% (active)
11,COC(=O)c1sccc1NS(=O)(=O)c1cc(Cl)ccc1Cl,35%
12,CCOc1ccc(C(=O)NC(=S)Nc2ccc3nn(-c4ccccc4)nc3c2)cc1[N+](=O)[O-],18%
13,O=[N+]([O-])c1ccc(N2CCOCC2)cc1Sc1cccc2cccnc12,24%
14,CCCOc1ccccc1C1C(C(=O)OCC2CCCO2)=C(C)NC2=C1C(=O)CCC2 (stereo unspecified),6%
15,COc1ccc(C(=O)NC(=S)Nc2cccc(-c3nc4cc(C)ccc4o3)c2)cc1[N+](=O)[O-],23%
16,O=C(Nc1nnc(CSCc2ccccc2Cl)s1)Nc1ccc(Cl)cc1Cl,46%
17,COc1ccc(/C=C/c2ccc3ccccc3n2)cc1,17%
18,O=C(NC(=S)Nc1ccc(-c2nc3ccccc3s2)cc1)c1ccc([N+](=O)[O-])cc1,38%
19,Cc1sc(NC(=O)c2cc(Cl)ccc2Cl)c(C#N)c1C,4%
20,O=C1NC(=S)N(c2ccc(Cl)cc2)C(=O)/C1=C/c1ccc(N2CCCC2)o1,10%
21,O=C(Nc1nnc(SCc2ccccc2)s1)c1cccc2ccccc12,3%
22,CCOC(=O)c1ccccc1NC(=O)COc1ccc(Cl)cc1C,50% (active)
23,O=C(Nc1ccc([N+](=O)[O-])cc1)c1ccc(-c2cccc(Cl)c2)o1,10%
24,COc1ccc(S(=O)(=O)N(CCc2ccccc2)CC(=O)NC2CCCCC2)cc1,4%
